# Assay outcomes (PubChem)
# Shown are actives, neighbours in structure and some others; about 3.6% of the full set was active somewhere.
# ERa SRC1 pot: enhancers of ERα–SRC-1 coactivator binding, primary screen, biochemical, TR-FRET, ERα LBD, low estradiol; TR-FRET ERalpha-LBD/SRC-Cy5 coactivator binding, 2 h; 100 = basal binding, no effect; coactivator binding (% of control), % at 25.6 µM; 86,000 compounds, 1.3% hits; AID 639, 2007; Estrogen receptor (Homo sapiens), P03372; in the data active = activity above about 200%;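 also: binding measured in presence of low estradiol as agonist stimulus; 0% = peptide alone without receptor and 100% = receptor with peptide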
# Target sequence (P03372 whole entry, looked up, the tested form may be a part): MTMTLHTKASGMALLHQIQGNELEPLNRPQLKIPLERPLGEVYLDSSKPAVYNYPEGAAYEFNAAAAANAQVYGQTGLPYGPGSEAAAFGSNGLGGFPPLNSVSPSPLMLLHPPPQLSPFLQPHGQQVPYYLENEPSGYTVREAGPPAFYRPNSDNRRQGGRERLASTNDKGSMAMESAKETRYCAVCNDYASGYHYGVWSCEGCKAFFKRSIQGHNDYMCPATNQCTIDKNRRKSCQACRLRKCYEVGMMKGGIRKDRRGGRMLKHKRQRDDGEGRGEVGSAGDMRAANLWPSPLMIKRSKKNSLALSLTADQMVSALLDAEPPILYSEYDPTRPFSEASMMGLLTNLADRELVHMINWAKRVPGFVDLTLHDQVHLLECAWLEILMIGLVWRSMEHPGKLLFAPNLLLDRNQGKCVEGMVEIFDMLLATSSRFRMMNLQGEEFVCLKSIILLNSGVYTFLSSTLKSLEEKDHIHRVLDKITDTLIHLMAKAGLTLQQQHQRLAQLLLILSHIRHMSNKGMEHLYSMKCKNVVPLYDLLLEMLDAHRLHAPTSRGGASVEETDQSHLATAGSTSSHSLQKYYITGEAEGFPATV
# NFkB transloc inh: inhibitors of IL-1B driven NFkB p65 nuclear import, primary screen, imaging, HUVEC, IL-1B stimulus, high-content imaging. HUVEC IL-1B NFkB p65 nuclear translocation imaging. inhibition, % at 2 µM. 94,000 compounds, 0.43% hits. AID 796, 2007;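 active = inhibition above about 30% together with a positive call from visual inspection of the well image, limit read from the data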;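 also: nuclear over cytoplasmic p65 intensity ratio measured by imaging; 0% = IL-1B stimulated DMSO wells and 100% = unstimulated DMSO wells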
# NFkB transloc pot: enhancers of NFkB p65 translocation in HUVEC – imaging, IL-1B stimulus, high-content imaging, primary screen; HUVEC IL-1B NFkB p65 nuclear translocation imaging; activation, % at 2 µM; 94,000 compounds, 0.3% hits; AID 819, 2007;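 active = activation above 40%, about the mean plus 3 SD, also judged a hit on visual image review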;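 also: percent activation is computed from the nuclear over cytoplasmic p65 intensity ratio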
# HUVEC tox IL1B: cytotoxicity in IL-1B stimulated HUVEC, primary screen, cytotoxicity control for IL-1B NFkB translocation project, imaging, Hoechst nuclear count, IL-1B stimulus | HUVEC cell count loss | cell count reduction, % at 2 µM | 94,000 compounds, 0.41% hits;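 active = cell count reduction more than 3 SD above the screen-wide mean, cut at about 70% in these data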;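 also: normalized per plate to untreated control cells as the no-loss baseline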
# ERb coact inh: inhibitors of ERβ-SRC1 coactivator interaction, primary screen, biochemical, TR-FRET, ERβ LBD, SRC-1 peptide | TR-FRET ER-beta LBD / SRC1-Cy5 peptide binding; receptor agonist-loaded with 1 µM estradiol | Estrogen receptor beta (Homo sapiens), Q92731 | inhibition, % at 25.6 µM | AID 633, 2007 | 86,000 compounds, 1.3% hits;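 active = compounds whose percent inhibition of the receptor-coactivator binding signal exceeds about 50% in the single-dose screen, limit read from the data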;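 also: 0% = receptor plus peptide wells without compound and 100% = peptide-only wells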
# ERa coact inh: ERα–SRC-1 coactivator interaction inhibitors, primary screen, biochemical, TR-FRET, ERα LBD, estradiol-bound; Estrogen receptor (Homo sapiens), P03372; TR-FRET ER-alpha LBD / SRC-1 peptide; inhibition, % at 25.6 µM; 86,000 compounds, 1.7% hits; AID 629, 2007; in the data active = inhibition above about 50%;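 also: 0% = receptor plus peptide control and 100% = peptide only without receptor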
# An asterisk follows results filed as active; . = not tested or not shown; [ ] = remark or other dose.
SMILES,ERa SRC1 pot,NFkB transloc inh,NFkB transloc pot,HUVEC tox IL1B,ERb coact inh,ERa coact inh
Cc1ccccc1NC(=O)CSc1nnc(-c2ccco2)c(-c2ccco2)n1,58.2,.,.,.,72.1*,71.3*
Cc1ccc(-c2csc3ncn(CC(=O)N4CCOCC4)c(=O)c23)cc1C,68.4,-10.8,10.8,-10.7,78.2*[fluorescence artefact?],15.6
CC(=O)Nc1nc(C(=O)Nc2c(C)n[nH]c2C)cs1,115.8,0.0,0.0,-8.2,-3.5,-6.3
CCOC(=O)CC1=C(C(=O)OCC)C(c2ccc(C)o2)C(C#N)=C(N)O1 (stereo unspecified),127.4,-2.9,2.9,-15.9,-3.4,-3.2
Cc1ccccc1-n1c(Cc2cccs2)n[nH]c1=S,.,9.7,-9.7,-35.3,.,.
Cc1cccc(-n2nnnc2SCC(=O)c2cc(C)n(CC3CCCO3)c2C)c1 (stereo unspecified),87.4,.,.,.,16.0,13.2
COc1cccc(CN(C)CC(=O)NC(=O)NCc2ccco2)c1,102.9,-19.9,19.9,-8.9,38.7,57.5*[fluorescence artefact?]
Cc1cc(NC(=O)CSc2nc3c(c(-c4cccnc4)c2C#N)CCC3)no1,257.7*[fluorescence artefact?],-1.1,1.1,-22.5,18.6,21.6
CSc1nnc2c(n1)OC=Nc1ccccc1-2,105.4,1.3,-1.3,17.5,-12.9,-32.6
CCOc1ccc(NC(=O)c2cc3cc4ccc(OC)cc4nc3o2)cc1,194.3,11.4,-11.4,-0.3,44.7,56.0*
CCn1c(SCC(=O)Nc2cc(C)on2)nc2sc3c(c2c1=O)CCCC3,95.8,96.4*,-96.4,82.7*,20.1,24.4
Cc1cc(C)n(C(=O)c2ccc(C)c(S(=O)(=O)N3CCCC3)c2)n1,104.5,-4.6,4.6,28.2,-0.5,-1.9
Cc1ccc(CSc2nc3c(c(N(C)C)n2)CCCC3)cc1,.,-11.4,11.4,-43.1,.,.
COc1ccccc1Oc1ccc(S(=O)(=O)NCc2ccccn2)cc1,119.9,-8.3,8.3,-25.4,5.4,3.0
Cc1cccc(C)c1NC(=O)C(c1ccc(Cl)cc1Cl)N1CCCCC1 (stereo unspecified),.,-2.0,2.0,-20.7,.,.
CSc1nc2ccc3nc(NC(=O)c4ccc(C)cc4)sc3c2s1,.,2.9,-2.9,8.8,.,.
Cc1c(NC(=O)c2cccc(F)c2)c(=O)n(-c2ccccc2)n1C,113.2,-2.1,2.1,76.6*,-6.1,-7.3
Cc1ccc(C)c(NC(=S)N(CCc2nc3cc(C)c(C)cc3[nH]2)Cc2cccnc2)c1,.,6.9,-6.9,-28.8,.,.
COc1ccccc1N1CCN(C(=O)c2sc3nc(-c4ccc(F)cc4)cn3c2C)CC1,101.3,.,.,.,-6.1,-5.8
CCN(c1ccccc1)S(=O)(=O)c1ccc(F)cc1C,120.6,-24.1,24.1,-20.9,-3.0,-0.1
O=C(c1ccc(S(=O)(=O)Nc2ccc(F)cc2)cc1)N1CCN(C(=O)c2ccco2)CC1,98.4,-3.5,3.5,-31.5,-8.1,-2.0
CCOC(=O)c1cnc2cc(-c3ccc(C(C)(C)C)cc3)nn2c1N,.,2.5,-2.5,3.1,.,.
CCOc1ccc(-c2cc(CCCC(=O)NCc3ccco3)no2)cc1,204.1*,.,.,.,-1.6,-42.7
Cc1ccc(Sc2c(C)nn(C(=O)c3cccc(S(=O)(=O)N4CCOCC4)c3)c2C)cc1,236.7*[fluorescence artefact?],-11.7,11.7,-4.5,13.7,17.7
Cc1ccc(S(=O)(=O)NNc2nc3ccccc3nc2C(F)(F)F)cc1,66.2,-1.5,1.5,-0.6,4.5,19.0
SMILES,ERa SRC1 pot,NFkB transloc inh,NFkB transloc pot,HUVEC tox IL1B,ERb coact inh,ERa coact inh
CC(C)NC(=O)CSc1nc(-c2cccs2)cc(-c2ccccc2)c1C#N,254.5*,1.9,-1.9,-31.9,7.2,11.4
Cc1cccc(C)c1NC(=O)CSc1nnc(-c2ccco2)c(-c2ccco2)n1,11.1,-13.0,13.0,-13.3,83.2*[fluorescence artefact?],84.1*[fluorescence artefact?]
Cc1noc(C)c1S(=O)(=O)N(CC(=O)O)c1ccc2c(c1)OCO2,60.4,-10.4,10.3,-30.7,53.7*,40.9
CCC(Sc1ccccn1)C(=O)Nc1nnc(C)s1 (stereo unspecified),101.9,3.7,-3.7,6.2,-21.4,-8.0
COc1cc2c(=O)n(Cc3ccco3)c(=O)n(CC(=O)c3ccc(Br)cc3)c2cc1OC,124.3,.,.,.,48.5,-21.8
COc1ccc(CNC(=O)C(c2ccco2)N(Cc2cccs2)C(=O)Cc2cccs2)cc1 (stereo unspecified),115.7,-41.0,41.0*,-4.8,1.6,-2.6
O=c1/c(=C/c2ccccn2)sc2nc3ccccc3n12,68.1,0.3,-0.3,-30.2,47.3,90.3*[fluorescence artefact?]
COc1ccc2cc3cc(C(=O)NCc4ccco4)oc3nc2c1,106.9,-22.3,22.3,-9.8,27.3,24.2
CCN1CCc2c(sc3c2c(NCc2ccco2)nc2nnnn23)C1,19.6,.,.,.,61.7*[fluorescence artefact?],85.1*[fluorescence artefact?]
COc1ccc(NC(=O)CCn2cccc2)cc1,111.2,-24.1,24.1,-12.7,-1.3,-1.3
COc1ccc(CCNC(=O)c2ccc3c(=O)n(Cc4ccco4)c(=S)[nH]c3c2)cc1OC,75.4,3.2,-3.2,5.5,40.0,61.5*[fluorescence artefact?]
CCCn1nnc(NC(=O)c2cc(Br)cc(Br)c2OC)n1,103.6,6.9,-6.9,12.3,-3.3,11.3
CCc1cc(-c2n[nH]c(=S)n2Cc2ccccc2)cs1,.,-20.1,20.1,-16.7,.,.
COc1cc(C(=O)Nc2cnc(NC(=O)C(C)C)cc2C)cc(OC)c1OC,151.1,8.0,-8.0,-6.5,51.8*,-6.4
CCCC(=O)C1=C(O)C(C(=O)OC)C(C)(C)CC1=Nc1ccc(N)cc1 (stereo unspecified),100.0,.,.,.,-0.9,-5.4
Cc1snc(S(=O)(=O)Cc2c(Cl)cccc2Cl)c1C#N,.,1.9,-1.9,-3.1,.,.
COc1cc(C(=O)Nc2cccc3cccnc23)cc(OC)c1OC,93.0,38.6*,-38.6,-17.6,16.7,35.5
COc1ccc(-c2c(C#N)c(SCC(N)=O)nc3c2CCCC3)cc1,284.7*,-23.1,23.1,-10.5,10.5,18.2
O=c1c2ccccc2nc2n1CC/C2=C\c1ccccc1[N+](=O)[O-],.,16.2,-16.2,0.5,.,.
Cc1ccc(-c2csc3ncnc(OCC(=O)NC(=O)NCc4ccco4)c23)cc1,68.5,.,.,.,37.8,56.4*[fluorescence artefact?]
COc1ccc(S(=O)(=O)N(C)CC(=O)NCc2ccco2)cc1,85.6,.,.,.,7.0,7.1
